# Results as given in PubChem BioAssay AID1347417 (National Center for Advancing Translational Sciences (NCATS), 2020).
# Out of some 120,000 compounds screened, about 5,300 (4.4%) were called active. About 22% were inconclusive and are not listed. Many of the other results were omitted from the sample, so actives are more common in it than they were. Values without a mark were called inactive. The call rests on the fitted dose curve; in most records, active means well fitted inhibition curve with a large enough effect; inconclusive means small, poorly fitted or top-dose-only effect; inactive means no such curve, though single readings can be large or run the other way.
# Experiment: qHTS Primary assay for Inhibitors of Plasmodium falciparum Dd2 growth in vitro; further: nearly all actives have a fitted effect of over 65% in size;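 on activity, negative = inhibition: plate controls were DMSO vehicle for no effect and reference drug for full effect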
# Settings: P. falciparum Dd2 growth, SYBR Green, 72 h; series mostly up to 28.9 µM; activity, negative = inhibition: at the top concentration
# Method in brief: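 Readout: SYBR Green fluorescence, 485 nm excitation, 535 nm emission, after ~16 h lysis at 37C. Before that, Dd2-infected red cells (2.5% hematocrit) grew 72 h with compound, 29 uM top final concentration.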
# Potency means the concentration at half of the fitted maximal effect.
Structure (SMILES),"activity, negative = inhibition",outcome,Potency
COc1ccc(-c2nn3c(-c4ccc(OC)cc4)nnc3c3ccccc23)cc1,31.5%,–,–
CCS(=O)(=O)N1CCC2(CC1)CC(N1CCN(C(C)C)CC1)CCO2 (stereo not given),12%,–,–
COC[C@@H]1[C@H](NC(=O)C2CCN(C(=O)c3ccncc3)CC2)[C@@H]2CCO[C@H]12,-6.77%,–,–
Cc1ccc(F)c(OCC(=O)c2ccc3c(c2)N(CCCC(=O)NCC2CCCO2)C(=O)CO3)c1 (stereo not given),–,inactive,–
COC(=O)c1scc(-c2ccc(C)cc2)c1S(=O)(=O)Nc1cc(Cl)c(OC)cc1OC,–,–,8.91 µM (active)
COc1ccccc1OC1(C(=O)O)CCN(C(=O)CC2CC2)CC1,-8.58%,–,–
COC(=O)CNC(=O)N1CCOC(c2ccc(Cl)c(Cl)c2)C1 (stereo not given),-7.83%,–,–
Clc1ccccc1C1(c2ccnc(NCCn3cccn3)n2)CCNCC1,-4.47%,–,–
CCC(=O)N1N=C(c2ccc(OC)cc2)CC1c1cn(-c2ccccc2)nc1-c1cccs1 (stereo not given),–,–,11.2 µM (active)
O=C(NC[C@H]1OC[C@@H](NC2CCOCC2)[C@@H]1O)C1CCCC1,–,inactive [at 44.1 µM],–
O=C(c1cnc[nH]1)N1C[C@@H](COCC2CC2)[C@H](c2ccccn2)C1,-19.5%,–,–
CCOc1ccccc1NC(=O)C1=C(C)Nc2ncnn2C1c1ccc(NC(C)=O)cc1 (stereo not given),22.7%,–,–
Cc1ccc2c(c1)N1C(=O)OC[C@@H]1CCN(C(=O)c1ccnc(Cl)c1)C2,14% [at 44.1 µM],–,–
COc1ccc(-c2cc(-c3cccc4[nH]ncc34)cn3cncc23)cn1,–,–,3.98 µM (active)
COCCc1noc(-c2ccc(NC(C)c3ncccc3C)nc2)n1 (stereo not given),-19.9%,–,–
CCN(CC)CCNC(=O)CN1N=C(c2ccc(OC)cc2)CCC1=O,11%,–,–
Cc1cnn(CCC(=O)N2CC(F)(F)C[C@H]2c2nnc(C)o2)c1,32.9%,–,–
Cc1cccc(C(=O)N2CCC(OC3CCN(Cc4ccccc4)CC3)CC2)c1,–,–,3.98 µM (active)
CCOCCN1C(=O)COC[C@@H]1[C@H](O)c1ccc(NC(=O)c2cnccn2)cc1,-2.42% [at 44.1 µM],–,–
CCCS(=O)(=O)N1CCC2(CC1)C(OC)C(=O)N2CC1CC1 (stereo not given),7.35%,–,–

Structure (SMILES),"activity, negative = inhibition",outcome,Potency
CC(C)(C)OC(=O)N1CCC(c2c(C(=O)Nc3ccc4c(c3)OCO4)cnn2-c2ccccc2)CC1,–,–,5.01 µM (active)
O=C1CCN(Cc2ccc3c(c2)CCO3)CCOCCN1,2.37%,–,–
COc1ccc(C(=O)N2c3ccccc3CC2c2nc(C(C)C)no2)c(OC)c1 (stereo not given),4.25% [at 5.79 µM],–,–
CCOC(=O)c1[nH]c(C)c(CCC(=O)N2CCN(c3ccccc3)CC2)c1C,–,–,3.98 µM (active)
CCOC(=O)c1[nH]ncc1CN1CCCC(Cc2ccc(F)cc2F)(C(=O)OCC)C1 (stereo not given),–,inactive,–
Cc1oc2ncnc(N3CCCCC3)c2c1C(=O)N1CCN(c2cccc(Cl)c2)CC1,-15.4%,–,–
COc1ccc(-c2nc(C(C)C)nc3c2CCN(C(=O)Cc2ccccn2)CC3)cc1,-16.1%,–,–
Cc1nc(SCC(=O)N2CCN(c3ccccc3)CC2)[nH]c(=O)c1C,2.9%,–,–
COc1ccccc1-c1cnc(NC(=O)c2ccc(Cl)cc2)c2c1CCO2,6.83% [at 44.1 µM],–,–
O=C(COc1ccc(F)cc1)N1CCC2(CC1)NCCc1c2[nH]c2ccccc12,–,–,10 µM (active)
COc1ccc(N2CCC(NC(=O)c3ccc(N(C)C)cc3)C2=O)cc1 (stereo not given),-12%,–,–
O=C(c1ccccc1-n1cccn1)N1CCc2c(nc[nH]c2=O)C1,-3.13%,–,–
COc1ccc(C(=O)N2CCCCCCNC(=O)CC2)cn1,-6.17%,–,–
COCCN1C(=O)c2ccccc2C(C(=O)NC2CCCCCC2)C12CCCCC2 (stereo not given),–,inactive,–
CCOc1ccc(-c2cc(C)n3nc(C(=O)Nc4ccc(C)c(C)c4)cc3n2)cc1,-17.2%,–,–
COc1ccc(C(=O)N2[C@@H]3CC[C@H]2CC(NC(=O)c2ccncc2)C3)cc1OC (stereo not given in full),-11.9%,–,–
Cc1ccccc1NC(=O)c1cc2c([nH]c1=O)CC(C)(C)CC2=O,-3.79%,–,–
Cc1ccc(C(=O)Nc2ccc(C(O)[C@H]3COCC(=O)N3Cc3ccccc3F)cc2)cc1 (stereo not given in full),–,inactive,–
Cc1cccc(-n2ncc(C(=O)N3CCC(C)CC3)c2C2CCN(C(=O)OC(C)(C)C)CC2)c1,29.1%,–,–
O=C(NCc1ccncc1)C1CN(S(=O)(=O)c2cccnc2)CC12CCOCC2 (stereo not given),16.7%,–,–
